# Screening results (PubChem)
# Compounds with a hit are over-represented: about 10% of the library has one in this group of screens.
# 3T3 cytotox: cytotoxic compounds in NIH 3T3 cells. Potency, µM (doses to about 96.7 µM), usual class: inhibitors. NIH 3T3 viability, CellTiter-Glo ATP luminescence, 48-72 h. hit rate 4.3% among 94,000; note: nearly all actives have a fitted effect of over 55% in size
#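 First NIH 3T3 cells are plated at 400 cells/well; next compound is pinned in; then plates incubate 48 or 72 hr at 37 °C; finally CellTiter-Glo is added and luminescence read after 10 min.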
# FLuc inh: blocks purified firefly luciferase enzyme activity; P08659; purified P. pyralis luciferase, luminescence, biochemical; Potency, µM (titrated, usually from 115 µM), actives largely listed as inhibitors; hit rate 2.5% among 76,000; AID 1347043; note: nearly all actives have a fitted effect of over 65% in size
# Target sequence (P08659 whole entry, looked up): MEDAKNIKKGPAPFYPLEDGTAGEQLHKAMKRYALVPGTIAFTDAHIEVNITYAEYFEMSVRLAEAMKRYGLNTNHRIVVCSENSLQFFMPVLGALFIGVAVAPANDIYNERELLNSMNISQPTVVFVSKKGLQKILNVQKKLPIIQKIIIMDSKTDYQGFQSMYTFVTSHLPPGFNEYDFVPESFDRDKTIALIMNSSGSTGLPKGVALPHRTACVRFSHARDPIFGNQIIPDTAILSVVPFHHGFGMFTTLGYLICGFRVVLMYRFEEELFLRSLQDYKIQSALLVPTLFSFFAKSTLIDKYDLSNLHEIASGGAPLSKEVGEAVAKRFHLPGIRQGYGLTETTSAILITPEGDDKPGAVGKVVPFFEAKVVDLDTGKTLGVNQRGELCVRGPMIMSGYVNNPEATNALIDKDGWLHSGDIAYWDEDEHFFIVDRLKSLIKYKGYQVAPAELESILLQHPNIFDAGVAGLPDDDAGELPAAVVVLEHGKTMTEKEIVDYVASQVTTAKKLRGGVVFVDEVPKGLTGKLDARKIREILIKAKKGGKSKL
#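 FLuc 10nM, D-luciferin 10uM, ATP 10uM, Mg acetate 10mM, Tris acetate pH 7.5, Tween/BSA; cpd qHTS; enzyme added last; CCD luminescence.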
# GPT2 inh: inhibitors of human GPT2 alanine aminotransferase; Q8TD30; AID 1671188; Potency, µM (doses to about 57.7 µM), most hits filed as inhibitors; Recombinant GPT2, coupled pyruvate oxidase/HRP Amplex Red fluorescence; hit rate 0.25% among 100,000; note: nearly all actives have a fitted effect of over 60% in size
#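 Inhibition is scored from Amplex Red fluorescence generated when pyruvate oxidase and HRP act on pyruvate released by GPT2. Reactions contain 10ng/uL enzyme, 250uM a-KG and 2mM L-alanine and run 30 min at room temperature.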
# hNpr1 antagonist: blocks ANP-stimulated signaling of human Npr1 receptor; P16066; HEK293 hNpr1 GloSensor cGMP, ANP-stimulated luminescence; hit rate 1.6% among 76,000; Potency, µM (highest dose often 46.3 µM), most hits filed as inhibitors; calls by dose curve; note: nearly all actives have a fitted effect of over 60% in size
#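 HEK293 cells stably expressing human Npr1 and cGMP GloSensor pGS-40F, loaded 2 h with 2% GloSensor reagent, given compound 30 min at room temperature. Luminescence read before and 20 min after 0.1 nM hNppA.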
# HEK cytotox: HEK 293 cell cytotoxicity | Potency, µM (highest dose often 115 µM), hits mostly inhibitors | AID 1345083 | HEK 293 viability, ATP luminescence (CellTiter-Glo), 48-72 h | hit rate 6.6% among 94,000; note: nearly all actives have a fitted effect of over 60% in size
#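 250 HEK 293 cells/well; compound by pintool; incubated 48 or 72 hr at 37 degree Celsius; CellTiter-Glo added, 10 min RT, luminescence imaged.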
# Hits are given with their value; n = inactive; u = inconclusive; x = no result given. Unless noted, calls come from the whole dose curve; as a rule, active = well fitted curve in the direction sought with a large enough effect; inconclusive = small, poorly fitted or top-dose-only effect, or another doubt; inactive = no such curve, though single readings can be large; an effect the other way counts as inactive or inconclusive.
SMILES,3T3 cytotox,FLuc inh,GPT2 inh,hNpr1 antagonist,HEK cytotox
O=C(c1cccc(O)c1)N1CC=C(c2cnc3cnc(-c4ccccc4)cn23)CC1,u,n,n,n,100µM
COCc1cc(C[C@@H]2C[C@H](NS(C)(=O)=O)C2(C)C)no1,n,n,n,n,n
COc1ccc(C(=O)NC(C(=O)N2CCCCC2)C2CCN(C(=O)c3ccc(F)cc3)CC2)cc1 (stereo not given),n,n,n,n,n
CN(Cc1ccc(F)cc1)C(=O)Cc1ccccn1,n,n,n,n,n
COc1ccc(-c2noc([C@@H]3CCCN3C(=O)c3ccc(C)cc3)n2)cc1OC,n,n,n,n,u
CCCC1CN(Cc2ccccc2)[S+](=O)([O-])c2cccnc2O1 (stereo not given),u,x,n,x,u
Cc1noc(C)c1-c1cc2c(cc(C)n2C)c(-c2cccc(CO)c2)n1,45µM,n,u,n,u
O=C(c1cccc(F)c1)N1CCC2(CC1)N=C(c1ccc(Br)cc1)NO2,u,n,n,u,u
Cn1cc(CN2CCN3CCCC3C2)c(-c2ccc(C3CCCCC3)cc2)n1 (stereo not given),u,u,u,n,25.1µM
COC(=O)N1CCN(C(=O)c2cccc(-c3ccccn3)c2)CC1,n,x,n,x,n
COc1ccc(-c2cc(N3CCCC(NC(=O)c4ccc5cc[nH]c5c4)C3)n[nH]2)cc1 (stereo not given),u,11.2µM,n,u,u
COCCn1c(=O)c(C(=O)N2CCC(Cc3ccccc3)CC2)nc2cccnc21,n,x,n,x,n
O=C1Nc2ccccc2CNC12CCN(Cc1ccc(Cl)cc1)CC2,n,x,n,x,u
O=C1OC[C@@H]2CCN(Cc3ccccc3Cl)Cc3ccc(F)cc3N12,n,n,n,n,71µM
CCc1nc2c(c(-c3ccc(OC)cc3)n1)CN(C(=O)c1ccccc1)CC2,14.1µM,x,n,x,n
CCC(C)NC(=O)C1CCCN1Cc1ccc(-c2cncnc2)cc1 (stereo not given),n,x,n,x,n
CCN1c2cc(C(=O)Nc3ccc(Cl)c(F)c3)ccc2C(=O)N2CCCCCC21 (stereo not given),u,n,n,n,u
COc1ccc(C(=O)N[C@@H]2CN(Cc3ccccc3)C[C@H]2CO)cn1,u,n,n,n,28µM
CCC1=C(C(=O)OC)C(c2cccc(C)c2)N2C(CC(=O)Nc3ccc(OC)cc3)=CSC2=N1 (stereo not given),u,n,n,n,40µM
COc1ccc(C(=O)N2CCN(c3ccc4nnc(C)n4n3)CC2)cc1,n,x,x,x,n
COc1ccc(C(=O)N2CCN(c3nccc(Nc4ccccc4F)n3)CC2)cc1,u,x,n,x,u
COc1ccc2c(c1)c(CN1C[C@@H](C(N)=O)[C@H](c3nc(C)no3)C1)cn2C(C)C,u,n,n,n,u
O=C(c1cc(Cl)ccc1F)N1CCC[C@H]1c1nc(-c2ccc(F)cc2)no1,u,n,n,n,79µM
CC1=C[C@@H](CN(C)CCc2ccccn2)[C@H](C(C)C)C[C@H]1Cc1nnc(-c2ccncc2)o1,u,n,n,n,79.4µM
COc1ccc(-c2noc(-c3cccn3CC(=O)N(C)c3ccccc3)n2)cc1F,n,n,n,n,n
SMILES,3T3 cytotox,FLuc inh,GPT2 inh,hNpr1 antagonist,HEK cytotox
COc1cccc(-c2cc(C3CCN(S(=O)(=O)c4ccc(F)cc4F)CC3)[nH]n2)c1,u,n,n,u,25µM
COc1cc(-c2cnc3n[nH]c(-c4ccc(F)cc4C)c3n2)ccn1,u,n,n,n,79µM
COCCCNc1ccc2nnc(-c3ccc(C)cn3)n2n1,89µM,n,n,n,n
Cc1ccc(Nc2ccnc(N3CCC(NC(=O)c4ccc(F)cc4)CC3)n2)cc1,35.5µM,x,n,x,u
COc1ccccc1Nc1ncc2c(n1)CN(C(=O)c1cccc(C#N)c1)CCN2,n,n,n,u,79µM
CC(C)CNC(=O)C1CCc2sc(C(=O)N3CCCCC3)cc2C1 (stereo not given),n,n,n,n,n
Cn1cccc1C(=O)NC1CCCN(c2cc(-c3ccc(Cl)cc3)[nH]n2)C1 (stereo not given),40µM,u,n,n,40µM
COc1ccccc1-c1cccc(CN2CCC(NC(=O)Nc3ccccc3)CC2)c1,18µM,x,u,x,22µM
COc1ccc(Nc2ccnc(N3CCN(C(=O)c4cccc(OC)c4)CC3)n2)cc1,25µM,x,n,x,16µM
CCCN(CC1CCOC1)C(=O)Nc1ccc2c(c1)OCCO2 (stereo not given),n,u,n,n,n
Cc1ccc(NC(=O)NCCc2ncc(C)n2CC2CC2)cc1C,u,n,n,n,u
CC1(C(=O)NCc2ccncc2)CCc2cnc(NCc3ccccc3)nc21 (stereo not given),44.7µM,n,n,n,n
O=C(c1ccc(-c2ncc3cnc(C4=CCOCC4)cn23)cc1)N1CC[S+](=O)([O-])CC1,u,n,n,n,n
COc1ccc2[nH]c(C[C@@H]3C[C@@H](C(C)C)[C@H](CNC(C)=O)C=C3C)nc2n1,u,n,n,n,71µM
CCN(CC)C(=O)C[C@@H]1CCNC[C@@H]1Cc1cc(-c2ccc(C(C)(C)C)cc2)on1,39.8µM,n,n,n,39.8µM
CC(C)C[C@@H]1N[C@H](C(=O)NCC2CC2)Cc2cn(Cc3nccn3C)c3cccc1c23,63µM,n,n,n,35µM
O=C(Cn1ccn2nc(-c3ccccc3)c(CO)c2c1=O)Nc1cc(Cl)cc(Cl)c1,n,n,n,n,50µM
Cc1ccc(-c2cccc(CN3CCCC(N[S+](=O)([O-])c4c(C)noc4C)C3)c2)cc1Cl (stereo not given),16µM,x,n,x,13µM
COc1ccccc1CN(C)C(=O)c1coc(COc2cccc(F)c2F)n1,u,n,n,n,n
CCOC(=O)c1ccc(NC(=O)N2CCc3c(nc4cc[nH]n4c3=O)C2)cc1,n,n,n,n,n
Cn1ncc2c(C(=O)Nc3cccnc3)cc(-c3ccccc3C(F)(F)F)nc21,n,x,x,x,n
CCc1nc(C)c(C(=O)Nc2nn(C)c3cccc(N4CCOC4=O)c23)o1,n,n,n,n,n
CCN1c2cc(C(=O)Nc3cccc(C#N)c3)ccc2C(=O)N2CCCCCC21 (stereo not given),u,n,n,n,15.8µM
Cc1ccc(C(=O)N2CCCC3(COc4ccccc4C(=O)N3)C2)cc1 (stereo not given),u,n,n,n,63µM
CN(C(=O)c1ccc(C(F)(F)F)cc1)C1CCCc2ccccc21 (stereo not given),50µM,u,n,n,u
